# Experimental data as given in the antibiotic and cytotoxicity screens of Wong et al. (2023).
# In all, about 39,000 compounds went through this assay and about 500 (1.3%) were called active. The sample holds actives, similar compounds and a random draw of the others, so the mix is not that of the screen.
# Test system: S. aureus RN4220
# Assay: growth inhibition call (relative growth <= 0.2)
# Settings: 50 µM
row,Compound,growth inhibition call
1,C[C@@H]1CN([C@@H](C)CO)C(=O)c2cc(NC(=O)Nc3cccc4ccccc34)ccc2O[C@@H]1CN(C)Cc1ccc(C(F)(F)F)cc1,inactive
2,C[C@H](CO)N1C[C@H](C)[C@@H](CN(C)Cc2ccc(Cl)c(Cl)c2)Oc2ccc(NC(=O)C3CCCCC3)cc2CC1=O,inactive
3,C[C@H]1CN([C@@H](C)CO)C(=O)c2c(c3ccccc3n2C)-c2ccccc2CO[C@H]1CN(C)Cc1ccc(C(=O)O)cc1,inactive
4,CN(C)c1ccc(O)c2c1C[C@H]1C[C@H]3[C@H](N(C)C)C(=O)[C@@H](C(N)=O)C(=O)[C@@]3(O)C(=O)[C@H]1C2=O,active
5,COc1ccc2c3c([nH]c2c1)[C@H](CO)N(C[C@]13CCN(CC1)CC1CCCC1)C(=O)Nc1cccc(c1)F,inactive
6,C[C@@H]1CN([C@@H](C)CO)C(=O)c2cc(NC(=O)c3ccncc3)ccc2O[C@H]1CN(C)Cc1ccc(C(=O)O)cc1,inactive
7,C[C@@H]1CN([C@@H](C)CO)C(=O)c2cc(NC(=O)Cc3ccccc3)ccc2O[C@@H](C)CCCCO[C@H]1CN(C)Cc1ccc2c(c1)OCO2,inactive
8,C[C@@H]1CN([C@@H](C)CO)C(=O)c2cc(NC(=O)Nc3ccc(C(F)(F)F)cc3)ccc2O[C@@H]1CN(C)C(=O)Nc1ccc2c(c1)OCO2,inactive
9,C[C@H](CO)N1C[C@H](C)[C@@H](CN(C)Cc2ccncc2)OCCCC[C@H](C)Oc2ccc(NC(=O)Nc3ccc4c(c3)OCO4)cc2C1=O,inactive
10,COc1ccc(S(=O)(=O)N(C)C[C@H]2Oc3ccc(NC(=O)C4CC4)cc3C(=O)N([C@@H](C)CO)C[C@@H]2C)cc1,inactive
11,CC1=C(/C=C/C(C)=C/C=C/C(C)=C/C=C/C=C(C)/C=C/C=C(C)/C=C/C2=C(C)CCCC2(C)C)C(C)(C)CCC1,inactive
12,O=C(CN1CCOCC1)N/N=C/c1ccc([N+](=O)[O-])o1,active
13,CO/N=C(\C(=O)N[C@@H]1C(=O)N2C(C(=O)O)=C(C[n+]3ccn4ncccc43)CS[C@H]12)c1nsc(N)n1,inactive
14,CC(C)(Sc1cc(C(C)(C)C)c(O)c(C(C)(C)C)c1)Sc1cc(C(C)(C)C)c(OCC(=O)O)c(C(C)(C)C)c1,active
15,C[N+](C)(C)CCCCCCNC(=O)[C@H]1C[C@H]2C(=O)N[C@@H](CCCC[N+](C)(C)C)C(=O)N2[C@H]1c1ccc(O)cc1,inactive
16,CC(=O)OCC1=C(C(=O)[O-])N2C(=O)C(NC(=O)Cc3cccs3)C2SC1.[Na+] (stereo not given),active
17,COc1ccc(NC(=O)N(C)C[C@H]2Oc3ccc(NC(=O)Cn4cnnn4)cc3C(=O)N([C@H](C)CO)C[C@@H]2C)cc1,inactive
18,CCC[C@@H]1C[C@@H](C(=O)N[C@H]([C@H]2O[C@H](SC)[C@H](O)[C@@H](O)[C@H]2O)[C@@H](C)Cl)N(C)C1,active
19,C[C@H](CO)N1C[C@H](C)[C@@H](CN(C)Cc2ccc(-c3ccccc3)cc2)Oc2c(NS(=O)(=O)c3ccc(F)cc3)cccc2C1=O,inactive
20,O=C(C[C@@H]1CC[C@H]2[C@@H](COC[C@@H](O)CN2C(=O)Nc2ccc(Cl)c(Cl)c2)O1)NCc1ccc(Cl)c(Cl)c1,inactive
21,C[C@H]1CN([C@@H](C)CO)C(=O)c2cccc(NC(=O)Nc3ccc(C(F)(F)F)cc3)c2O[C@H]1CN(C)C(=O)NC1CCCCC1,active
22,Cc1nnc(SCC2=C(C(=O)[O-])N3C(=O)C(NC(=O)Cn4cnnn4)C3SC2)s1.[Na+] (stereo not given),active
23,Cc1noc(C)c1S(=O)(=O)Nc1ccc2c(c1)CC(=O)N([C@@H](C)CO)C[C@H](C)[C@H](CN(C)S(=O)(=O)c1ccccc1)O2,inactive
24,CC(=O)N1c2ccccc2C2=NNC(=S)N[C@]21O,inactive

row,Compound,growth inhibition call
1,Cc1ccc(S(=O)(=O)Nc2ccc3c(c2)CC(=O)N([C@@H](C)CO)C[C@@H](C)[C@@H](CN(C)CC2CC2)O3)cc1,inactive
2,CC(C)(ON=C(C(=O)NC1C(=O)N2C(C(=O)[O-])=C(C[n+]3ccccc3)CSC12)c1csc(N)n1)C(=O)O (stereo not given),inactive
3,CC1(C)SC2C(NC(=O)C(C(=O)[O-])c3ccsc3)C(=O)N2C1C(=O)[O-].[Na+].[Na+] (stereo not given),inactive
4,C[C@@H]1CN([C@@H](C)CO)C(=O)c2cc(NC(=O)Cc3ccccc3)ccc2O[C@@H](C)CCCCO[C@H]1CN(C)C(=O)Nc1cccc2ccccc12,inactive
5,CC(=O)[C@]1(N)Cc2c(O)c3c(c(O)c2[C@@H](O[C@H]2C[C@H](O)[C@H](O)CO2)C1)C(=O)c1ccccc1C3=O,inactive
6,CC(C)(C)OC(=O)C[C@@H]1CC=CC[C@@H](CC(=O)NCCO)C(=O)N[C@@H](Cc2ccccc2)COC1=O,inactive
7,C[C@H]1CN([C@@H](C)CO)S(=O)(=O)c2ccc(C#Cc3ccccc3)cc2O[C@@H]1CN(C)C(=O)CN(C)C,inactive
8,O=C(Cn1cnnn1)NC1C(=O)N2C(C(=O)O)=C(CSc3nncs3)CSC12 (stereo not given),active
9,Cc1cc(C(=O)c2cc3cc(Cl)ccc3o2)ccc1Cl,inactive
10,Cc1ccccc1S(=O)(=O)N1[C@@H]2Cn3c(cccc3=O)[C@H]1[C@@H](C(=O)N1CCOCC1)[C@@H]2CO,inactive
11,NCCNc1cccc2ccccc12,inactive
12,O=C1CCC(c2ccc(O)cc2)CC1,inactive
13,C[C@H](CO)N1C[C@H](C)[C@@H](CN(C)Cc2ccc(Cl)c(Cl)c2)Oc2ccc(NC(=O)Nc3cccc4ccccc34)cc2C1=O,inactive
14,C[C@H]1CN([C@@H](C)CO)C(=O)Cc2cc(NS(=O)(=O)c3cn(C)cn3)ccc2O[C@@H]1CN(C)Cc1ccncc1,inactive
15,C[C@H](CO)N1C[C@H](C)[C@@H](CN(C)Cc2ccc(C(F)(F)F)cc2)Oc2ccc(NS(C)(=O)=O)cc2C1=O,inactive
16,C[C@H]1CN([C@@H](C)CO)C(=O)Cc2cc(NS(C)(=O)=O)ccc2O[C@H]1CN(C)S(=O)(=O)c1ccccc1,inactive
17,O=C(N[C@H]1CC[C@@H](CC(=O)N2CCOCC2)O[C@H]1CO)c1ccc2c(c1)OCO2,inactive
18,COC(=O)c1c(CC[C@@H](CO)NC(=O)N[C@@H](Cc2ccccc2)Cn2cc(C3(O)CCCCC3)nn2)oc(C(C)=O)c1C(=O)OC,inactive
19,C[C@H]1CN([C@@H](C)CO)C(=O)c2cc(NC(=O)Cn3cnnn3)ccc2O[C@H]1CN(C)Cc1ccc(C(=O)Nc2ccccc2N)cc1,inactive
20,C[C@@H]1CN([C@H](C)CO)C(=O)c2cccc(NC(=O)Nc3ccc(F)cc3)c2O[C@H]1CN(C)C(=O)Nc1ccc(C(F)(F)F)cc1,inactive
21,Cc1nnc(NCCc2ccccc2)n(N)c1=O,inactive
22,CN(C)CCN(Cc1ccccc1)c1ccccn1.O=C(O)CC(O)(CC(=O)O)C(=O)O,inactive
23,O=C(O)C1C(=CCO)OC2CC(=O)N21.[LiH] (stereo not given),active
24,C[C@H](CO)N1C[C@H](C)[C@H](CN(C)C)Oc2ccc(NS(C)(=O)=O)cc2CC1=O,inactive

row,Compound,growth inhibition call
1,C[C@H]1CN([C@@H](C)CO)S(=O)(=O)c2ccc(C#CCN(C)C)cc2O[C@@H]1CN(C)C(=O)c1ccccc1F,inactive
2,COc1ccc(S(=O)(=O)N(C)C[C@@H]2Oc3cc(C4=CCCC4)ccc3S(=O)(=O)N([C@@H](C)CO)C[C@H]2C)cc1,inactive
3,CS(=O)(=O)N1[C@@H]2c3ccc(-c4ccccc4)c(=O)n3C[C@H]1[C@H](CO)[C@H]2C(=O)NCC1CC1,inactive
4,C[C@@H]1O[C@@H](O[C@@H]2[C@@H](O)[C@H](OCCc3ccc(O)c(O)c3)O[C@H](CO)[C@H]2OC(=O)/C=C/c2ccc(O)c(O)c2)[C@H](O)[C@H](O)[C@H]1O,inactive
5,Nc1ncnc2c1ncn2[C@@H]1O[C@H](CO)[C@@H](O)[C@@H]1O,inactive
6,COc1ccccc1CNC(=O)C[C@@H]1CC[C@H]2[C@@H](COC[C@@H](O)CN2C(=O)Nc2ccc(Cl)cc2)O1,inactive
7,COc1ccc(S(=O)(=O)N(C)C[C@H]2OCCCC[C@@H](C)Oc3ccc(NC(=O)Nc4ccc(F)cc4)cc3C(=O)N([C@@H](C)CO)C[C@H]2C)cc1,inactive
8,COc1cc(OC)cc(-c2ccc([C@H]3CC(=O)C[C@@H](c4ccccc4)C34C(=O)c3ccccc3C4=O)cc2)c1,active
9,COc1ccccc1CNC(=O)C[C@H]1CC[C@@H]2[C@H](COC[C@H](O)CN2C(=O)Nc2ccc(Cl)cc2)O1,inactive
10,O=C(N[C@H]1C=C[C@H](CC(=O)N2CCOCC2)O[C@@H]1CO)c1ccccn1,inactive
11,C[C@H](CO)N1C[C@H](C)[C@H](CN(C)Cc2ccc(C(=O)Nc3ccccc3N)cc2)Oc2c(NC(=O)NC3CCCCC3)cccc2C1=O,inactive
12,Cc1ccc2nc([C@H](N)C(C)C)[nH]c2c1,inactive
13,C[C@@H]1CN([C@H](C)CO)S(=O)(=O)c2ccc(-c3cccc(C(=O)N(C)C)c3)cc2O[C@H]1CN(C)C(=O)Cc1ccccn1,inactive
14,O=C(c1ccccc1F)N1CCNCC1,inactive
15,C[C@@H]1CN([C@H](C)CO)C(=O)c2cccc(NC(=O)c3ccc(-c4nccs4)cc3)c2O[C@@H]1CN(C)C(=O)Nc1ccc2c(c1)OCO2,inactive
16,COCCOC(=O)N1C(=O)[C@@]2(c3cc(C#Cc4ccc(OC)cc4)ccc31)[C@H](C(=O)N1CCc3cc(OC)c(OC)cc3C1)[C@H]1C(=O)O[C@H](c3ccccc3)[C@H](c3ccccc3)N1[C@@H]2c1ccc(O)cc1,inactive
17,COc1cc(/C=C/c2cc(/C=C/c3ccc(O)c(OC)c3)n(Cc3ccc4c(c3)OCO4)c(=S)n2)ccc1O,inactive
18,COC(=O)CCCCCCC(=O)Nc1ccc(NC(=O)CCCC[P+](c2ccccc2)(c2ccccc2)c2ccccc2)cc1,active
19,O=C1OCCN1N=Cc1ccc([N+](=O)[O-])o1,active
20,C[C@@H]1CCCCO[C@H](CN(C)Cc2ccccc2)[C@@H](C)CN([C@@H](C)CO)C(=O)c2cc(NS(=O)(=O)c3ccc(F)cc3)ccc2O1,inactive
21,O=C(N[C@@H](c1ccccc1)c1ccc2ccccc2n1)C1CCN(CCOc2ccc(Cl)cc2)CC1,active
22,O=C(C[C@H]1C[C@@H]2c3cc(NC(=O)Nc4ccc(C(F)(F)F)cc4)ccc3O[C@@H]2[C@H](CO)O1)NCCc1ccccc1,inactive
